Rows were chosen to be rich in hits. Some 11% of all compounds tested hit in one or more screens of this group.
Pf growth 96h – P. falciparum growth inhibition at 96 hours. actives 6.9% (n = 320,000). Potency, µM (top dose mostly 28.7 µM), for the others: at the top dose activity change, negative = inhibition, actives largely listed as inhibitors. P. falciparum luciferase reporter growth, 96 h
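Plates of compound plus infected erythrocytes (2% hematocrit, 0.05% parasitemia final) incubate 96 hours, 37 C, 5% CO2. Detection reagent added; reduced luminescence from the parasites' luciferase reporter flags inhibition.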
Pf growth 48h – P. falciparum growth inhibition at 48 hours (one generation). P. falciparum luciferase growth in erythrocytes, 48 h. Potency, µM (titrated, usually from 28.7 µM), inactives show at the highest dose activity change, negative = inhibition, hits mostly inhibitors. actives 5.9% (n = 310,000). AID 504832
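Cell-based growth assay: transgenic P. falciparum expressing firefly luciferase, cultured in red cells within RPMI 1640 containing 0.5% w/v Albumax, 24 mM bicarbonate and gentamycin. A drop in luciferase activity indicates inhibition.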
AMA1-RON2 inh – inhibitors of Plasmodium falciparum AMA1-RON2 interaction; AlphaScreen AMA1-biotinylated RON2 peptide binding; Potency, µM (doses to about 58.2 µM), without a hit: at the top dose activity change, negative = inhibition, most hits filed as inhibitors; actives 0.2% (n = 360,000); AID 720542;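 note: 0% = vehicle wells and -100% = peptide control; nearly all actives have a fitted effect of over 45% in size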
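AMA1 (3D7) with his tag at 25 nM final met compounds first, then biotinylated RON2 peptide at 25 nM; detection used donor plus acceptor beads, 10 µg/mL apiece, read by AlphaScreen after 30 min at room temperature.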
HCV inh – blocks hepatitis C virus | Huh7.5.1 HCVcc-Cre infection, luciferase reporter, 44 h | Potency, µM (top dose mostly 41.8 µM), without a hit: top-dose activity change, negative = inhibition, hits mostly inhibitors | actives 3.4% (n = 340,000)
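Seed cells (1,000/well) for 4 h; treat with compound and infect with HCVcc-Cre, moi about 0.5. Incubate 44 h, then detect luciferase activity.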
An asterisk follows results filed as active; ? = inconclusive; · = not tested or not shown; [ ] = dose if it differs, or a comment. Calls come from the whole dose curve; as a rule, active = well fitted curve in the direction sought with a large enough effect; inconclusive = small, poorly fitted or top-dose-only effect, or another doubt; inactive = no such curve, though single readings can be large; an effect the other way counts as inactive or inconclusive. Unless noted, % is set by controls: 0 for no effect and ±100 for the full control effect; potency is the fitted concentration of half-maximal effect.

SMILES	Pf growth 96h	Pf growth 48h	AMA1-RON2 inh	HCV inh
COc1ccc(/C=C/C(=O)c2ccc(NC(=O)c3cccs3)cc2)cc1OC	-12%	?	-11%	10µM*
Cc1cc([N+](=O)[O-])c2ccccc2[n+]1[O-]	-20%	?	2%	11µM*
C=CCn1c(SCC(N)=O)nc2scc(-c3ccc(C)o3)c2c1=O	2%	141%	32%	?
Cc1cc(C)c2oc(C(=O)Nc3ccc(S(=O)(=O)Nc4nccs4)cc3)cc(=O)c2c1	?	?	0%	-5%
CC(=O)Nc1ccc(S(=O)(=O)N2CCC(C(=O)NCCc3ccc(Cl)cc3)CC2)cc1	?	?	21%	4%
Nc1cc(=O)[nH]c(SCC(=O)NC2CCCCCCC2)n1	·	·	23%	7%
Cc1ccc(Cl)cc1N1CCN(CCN)CC1	?	?	-13%	10µM*
Cc1ccc(N2C(=O)CC(Cc3cccc(C)c3)C2=O)cc1 (stereo unspecified)	0.29µM*	10%	6%	15%
CCc1ccc2c(c1)CCCN2C(=O)c1ccccc1C(=O)O	·	?	12%	10µM*
COc1ccc(NC(=O)COc2ccc(-n3cnnn3)cc2)cc1OC	?	4%	-4%	?
Cc1ccccc1-c1cc2nc(C)c(C)c(=O)n2[nH]1	3%	7.4µM*	-6%	-9%
CC(=O)Nc1ccc(S(=O)(=O)Nc2cccc(-c3nc4ccccc4o3)c2)cc1	14%	·	-10%	13µM*
O=C(NC(=S)NNC(=O)c1cnccn1)c1ccc(Cl)cc1	?	4.1µM*	23%	?
COc1ccc(N(C(=O)CCl)C(C(=O)NC2CCCCC2)c2cccnc2)cc1 (stereo unspecified)	?	?	0%	3.2µM*
c1ccc(CN2CCN(c3nc(NCc4ccco4)c4ccccc4n3)CC2)cc1	·	?	-17%	?
CCOC(=O)C(CC)Sc1nc2c(c(=O)[nH]c(=O)n2C)n1CCc1ccccc1 (stereo unspecified)	12µM*	10µM*	-20%	-5%
Cc1nn(Cc2ccccc2Cl)c2sc(C(=O)NCc3ccc4c(c3)OCO4)cc12	12µM*	·	-11%	?
COc1ccc([C@H]2CC(=O)C[C@@H](CCn3cc(-c4ccccn4)nn3)O2)cc1	·	·	-24%	·
CCCn1c(N2CCN(Cc3cccc(C)c3)CC2)nc2c1c(=O)[nH]c(=O)n2C	1.9µM*	·	16%	-20%
COCCCn1c(SCC(=O)N2CCc3ccccc32)nnc1-c1ccoc1C	·	·	-6%	11%
O=c1[nH]c(-c2ccccc2Cl)nc2c1sc(=S)n2-c1ccccc1	56%	51%	-11%	8%
COc1cc(Nc2c3ccccc3nc3ccccc23)cc(OC)c1OC	?	7.4µM*	-22%	?
O=c1oc2ccccc2n1CCCOc1ccccc1	12µM*	42%	3%	0%
c1ccc2c(c1)CCC[C@@H]2C1=NCCN1	-1%	5%	·	·
Cc1ccc(-c2csc3nnc(SCC(=O)NCc4ccc5c(c4)OCO5)n23)cc1	·	?	-10%	6.3µM*
SMILES	Pf growth 96h	Pf growth 48h	AMA1-RON2 inh	HCV inh
COc1ccccc1N1CCN(C(=O)c2ccc(Cl)c(S(=O)(=O)NCc3ccco3)c2)CC1	·	?	14%	8.9µM*
CN1CCN(C(=O)CSc2nc(-c3cccs3)cc(-c3cccs3)c2C#N)CC1	2.1µM*	?	4%	?
CC(C)NC(=S)NC(=O)c1ccc(-c2ccccc2)cc1	22%	?	-9%	14µM*
CCOc1ccc(OCC)c(NC(=O)C2CCN(S(=O)(=O)c3cccc4nonc34)CC2)c1	13µM*	·	27%	20%
CCOc1ccccc1OCC(=O)Nc1ccc(OC)c(S(=O)(=O)N2CCCCC2)c1	12µM*	?	8%	?
COc1ccc(CCN(C)Cc2ccc(OC)c(OCc3ccccc3)c2)cc1OC	10µM*	?	-13%	-25%
COc1ccccc1CNS(=O)(=O)c1cc(C)ccc1OC	·	2%	-1%	-2%
CCN(CC)c1ccc(NC(=O)c2ccc3c(c2)c(C)c(C)n3C)cc1	?	?	7.9µM*	?
COc1ccc([N+](=O)[O-])cc1NC1C2CC3CC(C2)CC1C3 (stereo unspecified)	0.52µM*	8%	-2%	-14%
O=[N+]([O-])c1ccc(Sc2ccccc2Cl)nc1	·	-9%	?	-1%
CC(C)C[C@@H](COCc1cccc(Cl)c1)N1CCN(C(=O)c2ccc(C(F)(F)F)cc2)CCC1=O	·	·	0%	·
Cc1ccc(Nc2nc(-c3c(C)nc4ccccn34)cs2)cc1	10µM*	12µM*	-1%	?
C#CCOCCOCCOCCNc1nc(N2CCN(C(=O)[C@H](CCC(=O)O)n3cc([C@@H](N)CCCCN)nn3)CC2)nc(N2CCN(C(=O)[C@H](CCCCN)n3cc([C@@H](N)CC(N)=O)nn3)CC2)n1	·	·	-5%	22%
CC1(C)C2(C#N)C(=O)NC(=O)C12C#N (stereo unspecified)	·	·	-10%	7%
Cc1nc2ccc(NC(=O)[C@@H](NC(=O)c3c(F)cccc3F)C(C)C)cc2s1	?	2.1µM*	-6%	?
Cc1cccc(N(C)S(=O)(=O)c2c[nH]c3ccc([N+](=O)[O-])cc23)c1	?	22%	0%	-29%
Cc1ccc(-c2nn(-c3ccccc3)cc2CC(=S)N2CCOCC2)cc1	?	-29%	-7%	1%
O=C(COC(=O)CSc1ccc(Cl)cc1)Nc1ccccc1	63%	18%	23%	14µM*
CSCCC(NS(=O)(=O)c1ccc2c(c1)OCCO2)C(=O)N(C)Cc1ccc(C)cc1 (stereo unspecified)	?	?	-10%	-26%
CCCCN1C(=O)C(=O)N(CC(=O)NC2CCCc3ccccc32)C1=O (stereo unspecified)	50%	0%	1%	-23%
O=C(c1ncn[nH]1)N1CCN(c2nc(-c3ccccc3)cs2)CC1	·	71%	56%	-22%
COC(=O)c1nc(N)sc1-c1ccccc1	9.3µM*	14%	15%	9%
O=[N+]([O-])c1cc(O)c2ncccc2c1	?	?	-22%	0.56µM*
CCCC(=O)Nc1ccc2nc(C)n(Cc3ccccc3Cl)c(=O)c2c1	-15%	?	1%	?
CC(C)/C=C1\CCc2c([nH]c3ccccc23)C1=O	?	?	-1%	3%
CC(=O)c1cccc(NC(=O)c2nc(-c3ccccc3)oc2C)c1	-17%	10%	-14%	16µM*
CCCC1COC(Cn2cncn2)(c2ccc(Cl)cc2Cl)O1 (stereo unspecified)	10%	12µM*	-10%	-2%
CC12CCC(C(=O)N(CCCCN3CCN(c4ccccn4)CC3)C1=O)C2(C)C (stereo unspecified)	9.3µM*	?	-1%	-4%
COc1nnc(-c2ccc(C)c(S(=O)(=O)NC(C)C)c2)c2ccccc12	2.6µM*	·	-17%	-14%
